# From article PMC11006913
# Where a chain is given by its changes, count along the chain named.
# Experiments:
# Experiment in all cases: PBM; 200 nM protein, PBS
# Conditions in all cases: dsDNA, one strand shown
# HOXB9 [1] = molecular target: HOXB9 (Homo sapiens, UniProt P17482 171-250)
# HOXB9 [2] = molecular target: HOXB9 (Homo sapiens, UniProt P17482 171-250, R186Q)
# SIX6 = molecular target: T1, SIX6 (Homo sapiens, UniProt O95475 114-200, T139Q)
# T1 sequence: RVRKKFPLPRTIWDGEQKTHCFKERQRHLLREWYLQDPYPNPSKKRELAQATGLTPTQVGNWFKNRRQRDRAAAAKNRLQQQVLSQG
# NKX2-6 [3] = molecular target: T2, NKX2-6 (Homo sapiens, UniProt A6NCS4 118-204, R150C)
# T2 sequence: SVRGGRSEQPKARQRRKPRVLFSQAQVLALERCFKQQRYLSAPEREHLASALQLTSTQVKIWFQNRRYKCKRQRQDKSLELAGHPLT
# NKX3-2 [4] = molecular target: NKX3-2 (Homo sapiens, UniProt P78367 192-278, P234S)
# NKX3-2 [5] = molecular target: NKX3-2 (Homo sapiens, UniProt P78367 192-278)
# HOXC9 = HOXC9 (Homo sapiens, UniProt P31274 178-260)
# NKX2-6 [6] = molecular target: T3, NKX2-6 (Homo sapiens, UniProt A6NCS4 118-204, F151L)
# T3 sequence: T2 sequence with C33R, F34L
# CRX = CRX (Homo sapiens, UniProt O43186 26-111, E42D)
# NKX2-6 [7] = molecular target: T4, NKX2-6 (Homo sapiens, UniProt A6NCS4 118-204)
# T4 sequence: T2 sequence with C33R
# ALX1 [8] = molecular target: ALX1 (Homo sapiens, UniProt Q15699 118-204, L144V)
# ALX1 [9] = molecular target: ALX1 (Homo sapiens, UniProt Q15699 118-204, L144R)
# ALX1 [10] = molecular target: ALX1 (Homo sapiens, UniProt Q15699 118-204)
# PROP1 [11] = molecular target: PROP1 (Homo sapiens, UniProt O75360 56-141)
# PROP1 [12] = molecular target: PROP1 (Homo sapiens, UniProt O75360 56-141, R99H)
# PROP1 [13] = molecular target: PROP1 (Homo sapiens, UniProt O75360 56-141, F88S)
# ALX3 [14] = molecular target: ALX3 (Homo sapiens, UniProt O95076 139-225, N203Q)
# ALX3 [15] = molecular target: ALX3 (Homo sapiens, UniProt O95076 139-225)
# ALX3 [16] = molecular target: ALX3 (Homo sapiens, UniProt O95076 139-225, L168Q)
# ALX3 [17] = molecular target: ALX3 (Homo sapiens, UniProt O95076 139-225, L168V)
# ALX3 [18] = molecular target: ALX3 (Homo sapiens, UniProt O95076 139-225, N203S)
# ALX3 (Homo sapiens, UniProt O95076 139-225, N203S), sequence (O95076 139-225 N203S): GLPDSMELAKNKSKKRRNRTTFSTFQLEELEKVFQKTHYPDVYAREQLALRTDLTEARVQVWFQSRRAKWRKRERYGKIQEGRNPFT
# NKX3-2 (Homo sapiens, UniProt P78367 192-278, P234S), sequence (P78367 192-278 P234S): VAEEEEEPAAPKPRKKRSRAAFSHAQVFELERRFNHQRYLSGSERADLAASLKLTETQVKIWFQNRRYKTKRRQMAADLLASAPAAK
# HOXB9 (Homo sapiens, UniProt P17482 171-250), sequence (P17482 171-250): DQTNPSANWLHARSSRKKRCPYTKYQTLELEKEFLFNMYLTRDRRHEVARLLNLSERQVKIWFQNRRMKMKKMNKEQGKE
# NKX3-2 (Homo sapiens, UniProt P78367 192-278), sequence (P78367 192-278): as the sequence (P78367 192-278 P234S) above, with S43P counted along it
# HOXB9 (Homo sapiens, UniProt P17482 171-250, R186Q), sequence (P17482 171-250 R186Q): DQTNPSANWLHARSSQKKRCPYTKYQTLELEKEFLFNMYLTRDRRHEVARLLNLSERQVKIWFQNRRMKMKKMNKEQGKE
# ALX3 (Homo sapiens, UniProt O95076 139-225), sequence (O95076 139-225): as the sequence (O95076 139-225 N203S) above, with S65N counted along it
# CRX, sequence (O43186 26-111 E42D): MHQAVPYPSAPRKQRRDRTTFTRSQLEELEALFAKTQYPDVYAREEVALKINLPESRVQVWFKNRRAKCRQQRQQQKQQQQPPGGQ
# ALX1 (Homo sapiens, UniProt Q15699 118-204, L144V), sequence (Q15699 118-204 L144V): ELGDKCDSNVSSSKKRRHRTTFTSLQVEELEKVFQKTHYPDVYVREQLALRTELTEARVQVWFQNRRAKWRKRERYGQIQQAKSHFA
# ALX3 (Homo sapiens, UniProt O95076 139-225, L168V), sequence (O95076 139-225 L168V): as the sequence (O95076 139-225 N203S) above, with L30V, S65N counted along it
# ALX1 (Homo sapiens, UniProt Q15699 118-204, L144R), sequence (Q15699 118-204 L144R): as the sequence (Q15699 118-204 L144V) above, with V27R counted along it
# ALX3 (Homo sapiens, UniProt O95076 139-225, N203Q), sequence (O95076 139-225 N203Q): as the sequence (O95076 139-225 N203S) above, with S65Q counted along it
# PROP1 (Homo sapiens, UniProt O75360 56-141, F88S), sequence (O75360 56-141 F88S): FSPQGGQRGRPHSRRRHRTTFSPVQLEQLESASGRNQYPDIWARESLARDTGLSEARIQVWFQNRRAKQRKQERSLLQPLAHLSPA
# HOXC9, sequence (P31274 178-260): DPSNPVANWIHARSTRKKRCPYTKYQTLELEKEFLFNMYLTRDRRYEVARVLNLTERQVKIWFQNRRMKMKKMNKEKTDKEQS
# ALX3 (Homo sapiens, UniProt O95076 139-225, L168Q), sequence (O95076 139-225 L168Q): as the sequence (O95076 139-225 N203S) above, with L30Q, S65N counted along it
# ALX1 (Homo sapiens, UniProt Q15699 118-204), sequence (Q15699 118-204): as the sequence (Q15699 118-204 L144V) above, with V27L counted along it
# PROP1 (Homo sapiens, UniProt O75360 56-141), sequence (O75360 56-141): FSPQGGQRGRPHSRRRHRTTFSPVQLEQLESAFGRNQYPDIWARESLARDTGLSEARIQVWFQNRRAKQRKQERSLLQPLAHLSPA
# PROP1 (Homo sapiens, UniProt O75360 56-141, R99H), sequence (O75360 56-141 R99H): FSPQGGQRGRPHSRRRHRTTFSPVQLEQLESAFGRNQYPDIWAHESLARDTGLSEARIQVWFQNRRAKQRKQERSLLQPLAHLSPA
sequence,measurement,setting,value
GGCGATAA,binding signal,HOXB9 [1],"10.4 upbm affinity estimate (log intensity, higher = more binding, comparable within an allelic series)"
same,binding signal,HOXB9 [2],"10.3 upbm affinity estimate (log intensity, higher = more binding, comparable within an allelic series)"
AAAATACC,binding signal,HOXB9 [1],"9.6 upbm affinity estimate (log intensity, higher = more binding, comparable within an allelic series)"
same,binding signal,HOXB9 [2],"9.45 upbm affinity estimate (log intensity, higher = more binding, comparable within an allelic series)"
AACATATG,binding signal,HOXB9 [1],"9.86 upbm affinity estimate (log intensity, higher = more binding, comparable within an allelic series)"
same,binding signal,HOXB9 [2],"9.84 upbm affinity estimate (log intensity, higher = more binding, comparable within an allelic series)"
AGGTATCG,binding signal,SIX6,"11.1 upbm affinity estimate (log intensity, higher = more binding, comparable within an allelic series)"
CCGGTAGG,binding signal,NKX2-6 [3],"9.6 upbm affinity estimate (log intensity, higher = more binding, comparable within an allelic series)"
AACCCATT,binding signal,HOXB9 [1],"10.5 upbm affinity estimate (log intensity, higher = more binding, comparable within an allelic series)"
same,binding signal,HOXB9 [2],"10.4 upbm affinity estimate (log intensity, higher = more binding, comparable within an allelic series)"
CCATTTTC,binding signal,HOXB9 [1],"10.1 upbm affinity estimate (log intensity, higher = more binding, comparable within an allelic series)"
same,binding signal,HOXB9 [2],"10 upbm affinity estimate (log intensity, higher = more binding, comparable within an allelic series)"
CATGCCGG,binding signal,NKX2-6 [3],"9.42 upbm affinity estimate (log intensity, higher = more binding, comparable within an allelic series)"
ACATTACA,binding signal,HOXB9 [1],"10.6 upbm affinity estimate (log intensity, higher = more binding, comparable within an allelic series)"
same,binding signal,HOXB9 [2],"10.5 upbm affinity estimate (log intensity, higher = more binding, comparable within an allelic series)"
GATACCCA,binding signal,SIX6,"11.2 upbm affinity estimate (log intensity, higher = more binding, comparable within an allelic series)"
CTTGCCGC,binding signal,NKX2-6 [3],"9.53 upbm affinity estimate (log intensity, higher = more binding, comparable within an allelic series)"
AAATCTTA,binding signal,HOXB9 [1],"9.84 upbm affinity estimate (log intensity, higher = more binding, comparable within an allelic series)"
same,binding signal,HOXB9 [2],"9.77 upbm affinity estimate (log intensity, higher = more binding, comparable within an allelic series)"
TACTGTAA,binding signal,HOXB9 [1],"10.2 upbm affinity estimate (log intensity, higher = more binding, comparable within an allelic series)"
same,binding signal,HOXB9 [2],"10.1 upbm affinity estimate (log intensity, higher = more binding, comparable within an allelic series)"
AAGCAATA,binding signal,HOXB9 [1],"10.1 upbm affinity estimate (log intensity, higher = more binding, comparable within an allelic series)"
same,binding signal,HOXB9 [2],"10.1 upbm affinity estimate (log intensity, higher = more binding, comparable within an allelic series)"
CTGACCCC,binding signal,NKX2-6 [3],"9.6 upbm affinity estimate (log intensity, higher = more binding, comparable within an allelic series)"
CGGATCAC,binding signal,SIX6,"11.1 upbm affinity estimate (log intensity, higher = more binding, comparable within an allelic series)"
AATGCAAT,binding signal,HOXB9 [1],"10.3 upbm affinity estimate (log intensity, higher = more binding, comparable within an allelic series)"
same,binding signal,HOXB9 [2],"10.2 upbm affinity estimate (log intensity, higher = more binding, comparable within an allelic series)"
CTACTATA,binding signal,HOXB9 [1],"10.2 upbm affinity estimate (log intensity, higher = more binding, comparable within an allelic series)"
same,binding signal,HOXB9 [2],"10 upbm affinity estimate (log intensity, higher = more binding, comparable within an allelic series)"
CGGTTAGC,binding signal,NKX2-6 [3],"9.51 upbm affinity estimate (log intensity, higher = more binding, comparable within an allelic series)"
CAAGTGGA,binding signal,NKX2-6 [3],"11.6 upbm affinity estimate (log intensity, higher = more binding, comparable within an allelic series)"
CATTTAAA,binding signal,HOXB9 [1],"10.7 upbm affinity estimate (log intensity, higher = more binding, comparable within an allelic series)"
same,binding signal,HOXB9 [2],"10.6 upbm affinity estimate (log intensity, higher = more binding, comparable within an allelic series)"
TAAACTAA,binding signal,HOXB9 [1],"10.3 upbm affinity estimate (log intensity, higher = more binding, comparable within an allelic series)"
same,binding signal,HOXB9 [2],"10.1 upbm affinity estimate (log intensity, higher = more binding, comparable within an allelic series)"
AATTGCTA,binding signal,HOXB9 [1],"10.7 upbm affinity estimate (log intensity, higher = more binding, comparable within an allelic series)"
same,binding signal,HOXB9 [2],"10.6 upbm affinity estimate (log intensity, higher = more binding, comparable within an allelic series)"
CATTACTA,binding signal,HOXB9 [1],"10.6 upbm affinity estimate (log intensity, higher = more binding, comparable within an allelic series)"
same,binding signal,HOXB9 [2],"10.5 upbm affinity estimate (log intensity, higher = more binding, comparable within an allelic series)"
AAGTGGCA,binding signal,NKX2-6 [3],"11.6 upbm affinity estimate (log intensity, higher = more binding, comparable within an allelic series)"
same,binding signal,NKX3-2 [4],"12.6 upbm affinity estimate (log intensity, higher = more binding, comparable within an allelic series)"
same,binding signal,NKX3-2 [5],"12.7 upbm affinity estimate (log intensity, higher = more binding, comparable within an allelic series)"
AAAGTGGT,binding signal,NKX2-6 [3],"11.7 upbm affinity estimate (log intensity, higher = more binding, comparable within an allelic series)"
same,binding signal,NKX3-2 [4],"12.7 upbm affinity estimate (log intensity, higher = more binding, comparable within an allelic series)"
same,binding signal,NKX3-2 [5],"12.8 upbm affinity estimate (log intensity, higher = more binding, comparable within an allelic series)"
TATCTCAA,binding signal,HOXC9,"11 upbm affinity estimate (log intensity, higher = more binding, comparable within an allelic series)"
AAGTGGTG,binding signal,NKX2-6 [3],"11.6 upbm affinity estimate (log intensity, higher = more binding, comparable within an allelic series)"
same,binding signal,NKX3-2 [4],"12.7 upbm affinity estimate (log intensity, higher = more binding, comparable within an allelic series)"
same,binding signal,NKX3-2 [5],"12.8 upbm affinity estimate (log intensity, higher = more binding, comparable within an allelic series)"
CACTTACA,binding signal,NKX2-6 [3],"11.6 upbm affinity estimate (log intensity, higher = more binding, comparable within an allelic series)"
same,binding signal,NKX2-6 [6],"10.6 upbm affinity estimate (log intensity, higher = more binding, comparable within an allelic series)"
same,binding signal,NKX3-2 [4],"12.6 upbm affinity estimate (log intensity, higher = more binding, comparable within an allelic series)"
same,binding signal,NKX3-2 [5],"12.6 upbm affinity estimate (log intensity, higher = more binding, comparable within an allelic series)"
GACCCGAC,binding signal,NKX2-6 [3],"9.44 upbm affinity estimate (log intensity, higher = more binding, comparable within an allelic series)"
same,binding signal,NKX3-2 [4],"10.7 upbm affinity estimate (log intensity, higher = more binding, comparable within an allelic series)"
same,binding signal,NKX3-2 [5],"10.7 upbm affinity estimate (log intensity, higher = more binding, comparable within an allelic series)"
AACTAATC,binding signal,CRX,"12.7 upbm affinity estimate (log intensity, higher = more binding, comparable within an allelic series)"
ATCACTTA,binding signal,NKX2-6 [3],"11.6 upbm affinity estimate (log intensity, higher = more binding, comparable within an allelic series)"
same,binding signal,NKX2-6 [7],"13.3 upbm affinity estimate (log intensity, higher = more binding, comparable within an allelic series)"
same,binding signal,NKX2-6 [6],"10.4 upbm affinity estimate (log intensity, higher = more binding, comparable within an allelic series)"
TACACTCA,binding signal,NKX2-6 [3],"11.1 upbm affinity estimate (log intensity, higher = more binding, comparable within an allelic series)"
same,binding signal,NKX3-2 [4],"11.9 upbm affinity estimate (log intensity, higher = more binding, comparable within an allelic series)"
same,binding signal,NKX3-2 [5],"12 upbm affinity estimate (log intensity, higher = more binding, comparable within an allelic series)"
AAGTGGGG,binding signal,NKX2-6 [3],"11.7 upbm affinity estimate (log intensity, higher = more binding, comparable within an allelic series)"
same,binding signal,NKX3-2 [4],"12.7 upbm affinity estimate (log intensity, higher = more binding, comparable within an allelic series)"
same,binding signal,NKX3-2 [5],"12.8 upbm affinity estimate (log intensity, higher = more binding, comparable within an allelic series)"
AAGTGCAC,binding signal,NKX2-6 [3],"11.6 upbm affinity estimate (log intensity, higher = more binding, comparable within an allelic series)"
same,binding signal,NKX3-2 [4],"12.6 upbm affinity estimate (log intensity, higher = more binding, comparable within an allelic series)"
same,binding signal,NKX3-2 [5],"12.7 upbm affinity estimate (log intensity, higher = more binding, comparable within an allelic series)"
GGGGGACC,binding signal,NKX2-6 [3],"8.9 upbm affinity estimate (log intensity, higher = more binding, comparable within an allelic series)"
same,binding signal,NKX2-6 [7],"9.01 upbm affinity estimate (log intensity, higher = more binding, comparable within an allelic series)"
same,binding signal,NKX2-6 [6],"8.91 upbm affinity estimate (log intensity, higher = more binding, comparable within an allelic series)"
CCGTGGGA,binding signal,NKX2-6 [3],"9.37 upbm affinity estimate (log intensity, higher = more binding, comparable within an allelic series)"
same,binding signal,ALX1 [8],"6.49 upbm affinity estimate (log intensity, higher = more binding, comparable within an allelic series)"
same,binding signal,ALX1 [9],"6.42 upbm affinity estimate (log intensity, higher = more binding, comparable within an allelic series)"
same,binding signal,ALX1 [10],"6.53 upbm affinity estimate (log intensity, higher = more binding, comparable within an allelic series)"
AGCCCCCG,binding signal,NKX2-6 [3],"9.1 upbm affinity estimate (log intensity, higher = more binding, comparable within an allelic series)"
same,binding signal,PROP1 [11],"6.76 upbm affinity estimate (log intensity, higher = more binding, comparable within an allelic series)"
same,binding signal,PROP1 [12],"6.62 upbm affinity estimate (log intensity, higher = more binding, comparable within an allelic series)"
same,binding signal,PROP1 [13],"6.15 upbm affinity estimate (log intensity, higher = more binding, comparable within an allelic series)"
AAGGCCCA,binding signal,NKX2-6 [3],"9.71 upbm affinity estimate (log intensity, higher = more binding, comparable within an allelic series)"
same,binding signal,NKX3-2 [4],"10.7 upbm affinity estimate (log intensity, higher = more binding, comparable within an allelic series)"
same,binding signal,NKX3-2 [5],"10.7 upbm affinity estimate (log intensity, higher = more binding, comparable within an allelic series)"
GGGGGCGA,binding signal,NKX2-6 [3],"9.39 upbm affinity estimate (log intensity, higher = more binding, comparable within an allelic series)"
same,binding signal,ALX3 [14],"7.73 upbm affinity estimate (log intensity, higher = more binding, comparable within an allelic series)"
same,binding signal,ALX3 [15],"7.8 upbm affinity estimate (log intensity, higher = more binding, comparable within an allelic series)"
same,binding signal,ALX3 [16],"7.65 upbm affinity estimate (log intensity, higher = more binding, comparable within an allelic series)"
same,binding signal,ALX3 [17],"7.66 upbm affinity estimate (log intensity, higher = more binding, comparable within an allelic series)"
same,binding signal,ALX3 [18],"7.72 upbm affinity estimate (log intensity, higher = more binding, comparable within an allelic series)"
